# L3MBTL1 block: qHTS Assay for the Inhibitors of L3MBTL1. AlphaScreen L3MBTL1–H3K9me1 peptide binding. Potency, µM (titrated, usually from 57.1 µM), actives largely listed as inhibitors. 230,000 tested, 0.66% active; further: nearly all actives have a fitted effect of over 60% in size
#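 AlphaScreen proximity signal between nickel-chelate acceptor and streptavidin donor beads (final 10 ug/mL) reports binding of 50 nM L3MBTL1 to 75 nM biotin-H3 K9me1 peptide; complex incubated with compounds 30 min at room temperature; cefsulodin titration as control.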
# GLS inh: qHTS for Inhibitors of Glutaminase (GLS); Glutaminase kidney isoform, mitochondrial (Homo sapiens), O94925; GLS enzymatic activity, qHTS titration; Potency, µM (highest dose often 45.5 µM), hits mostly inhibitors; 410,000 tested, 0.21% active; AID 624170, 2012
#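 Human kidney-isoform GLS in 45 mM KH2PO4 pH 8.2, 0.02% Tween-20, with compound, started with 1mM L-Glutamine (added stock). Glutamate oxidase/HRP/Amplex red coupled fluorescence read at start and after 30 min at RT.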
# G9a inh: qHTS Assay for Inhibitors of Histone Lysine Methyltransferase G9a | Potency, µM (titrated, usually from 102 µM), actives largely listed as inhibitors | G9a H3K9 monomethylation, AlphaScreen, 2 h | AID 504332, 2011 | Histone-lysine N-methyltransferase EHMT2 (Homo sapiens), Q96KQ7 | 350,000 tested, 8.8% active; further: nearly all actives have a fitted effect of over 75% in size
#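 Methyltransferase reactions run at room temperature for 2 h (20 nM enzyme, 500 nM biotin-H3K9 peptide, 20 uM SAM) after a 15 min compound preincubation; product detected by AlphaScreen beads and anti-H3K9me1 antibody.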
# BAZ2B inh: qHTS Assay for Inhibitors of BAZ2B; Bromodomain adjacent to zinc finger domain protein 2B (Homo sapiens), Q9UIF8; AlphaScreen BAZ2B-H3K14Ac peptide displacement; Potency, µM (doses to about 114 µM), hits mostly inhibitors; 360,000 tested, 4.4% active; AID 504333, 2011; further: nearly all actives have a fitted effect of over 60% in size
#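 In this displacement format the biotinylated H3(5-23) peptide acetylated at Lys14 serves as ligand at 50 nM, with BAZ2B at 50 nM in PBS pH 7.4 containing 0.01% Tween-20. Donor and acceptor beads are 10 ug/mL final.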
# JMJD2A Tudor: qHTS Assay for Inhibitors of JMJD2A-Tudor Domain; 390,000 tested, 4.4% active; AlphaScreen JMJD2A-Tudor / H3K4me3 peptide binding; Potency, µM (top dose mostly 114 µM), actives largely listed as inhibitors; further: nearly all actives have a fitted effect of over 50% in size
# HP1b chromo inh: HTS for Inhibitors of HP1-beta Chromodomain Interactions with Methylated Histone Tails; Potency, µM (titrated, usually from 114 µM), actives largely listed as inhibitors; Chromobox protein homolog 1 (Homo sapiens), P83916; 390,000 tested, 0.56% active; AlphaScreen HP1-beta / biotin-H3K9me3 peptide binding; further: nearly all actives have a fitted effect of over 70% in size
#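 AlphaScreen: HP1-beta (50 nM) preformed 30 min with biotin-H3(1-18)K9me3 peptide (50 nM) in PBS pH 7.4, 0.01% Tween-20. Compound added for 30 min at RT, then streptavidin donor/nickel chelate acceptor beads (10 ug/mL) for 30 min.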
# A number is an active result; 0 = inactive; ? = inconclusive; - = no result given; [ ] = dose if it differs, or a comment. An excerpt weighted towards active compounds, which were near 10% of everything screened. The call rests on the fitted dose curve; in most records, active means well fitted curve in the direction sought with a large enough effect; inconclusive means small, poorly fitted or top-dose-only effect, or another doubt; inactive means no such curve, though single readings can be large; an effect the other way counts as inactive or inconclusive.
SMILES,L3MBTL1 block,GLS inh,G9a inh,BAZ2B inh,JMJD2A Tudor,HP1b chromo inh
CCOc1cc(C2C(C(=O)OC)=C(C)NC3=C2C(=O)c2ccccc23)c(Br)cc1OC (stereo not given),-,0,0,0,0,0
CC(=O)Nc1ccc(S(=O)(=O)N2CCC(N3CCCCCC3)CC2)cc1,0,0,39.8µM,0,20µM,?
COc1cc(/C=C2\N=C3CCCCCN3C2=O)ccc1O,-,0,?,0,0,0
Cc1ccc(C)c(OCC(O)CN2CCN(CCN3C(=O)c4cccc5cccc(c45)C3=O)CC2)c1 (stereo not given),0,0,?,50µM,?,0
O=C1CC(N2CCCCCC2)C(=O)N1c1ccc2c(c1)OCO2 (stereo not given),-,0,?,0,0,0
CCOc1cc(/C=C2/NC(=O)N(CC(=O)Nc3cccc(C)c3)C2=O)ccc1OC,0,0,0,0,0,0
CN(CC(=O)Nc1ccc(N2CCOCC2)cc1)CC(=O)Nc1ccc([N+](=O)[O-])cc1Br,0,0,0,0,0,0
Cc1ccc(C2c3c(oc4cc(C)c(C)cc4c3=O)C(=O)N2CCCN2CCOCC2)cc1 (stereo not given),0,0,40µM,0,0,0
Cc1ccc(C)c(NC(=O)CN2C(=O)c3cccnc3Oc3ccc(C)cc32)c1,-,0,0,0,0,0
CC(C)(C)NC(=O)[C@@H]1CN(Cc2cccnc2)CCN1C[C@@H](O)C[C@@H](Cc1ccccc1)C(=O)N[C@H]1c2ccccc2C[C@H]1O,-,0,-,-,89.1µM,0
COc1cc(S(=O)(=O)NCCc2c(C)[nH]c3ccc(C)cc23)ccc1Br,-,0,?,?,50µM,?
COc1cc2nc(C3CCC3)nc(N3CCN(c4ccccn4)CC3)c2cc1OC,0,0,50µM,50µM,?,0
CC(C)c1nn2c(=O)cc(COC(=O)c3cccc(NC(=O)CCc4ccccc4)c3)nc2s1,-,0,0[12.7 µM],0,0,0
CN1CCN(C(=O)CCN2C(=O)/C(=C\c3ccc(Cl)cc3Cl)SC2=S)CC1,0,0,-,?,16µM,?
O=c1/c(=C/c2ccccn2)sc2n1CN(c1ccccc1)CN=2,0,0,50.1µM,0,0[11.4 µM],0
COc1ccc(C2NC(=S)NC3=C2CCc2cc(OC)ccc23)cc1 (stereo not given),0,?,39.8µM,?,?,0
C=CCn1c(O)c(N=NC(=O)OC(C)(C)C)c2ccccc21,0,0,0,0,0,0
C=CCn1c(SCC(=O)c2ccc(O)c(O)c2)nnc1-c1ccc(C)cc1,0,0,0[0.501 µM],?,?,0
S=c1[nH]nc(C2CCCCC2)n1/N=C/c1ccc(Br)s1,0,?,8.9µM,0,0,0
Cc1ccc(NC(=O)N2CCC(NC(=O)c3cccc(C)c3)CC2)cc1,-,?,7.9µM,50µM,40µM,?
Cc1cccc(N2CCN(S(=O)(=O)c3ccc4c(c3)C(C(C)C)C(=O)N4)CC2)c1C (stereo not given),-,0,0,0,0,0
N#C/C(=C(/O)CCl)c1nnc2n1CCCCC2,-,0,0,79µM,20µM,0
CN(C)c1ccc(N=Nc2cccc(F)c2)cc1,-,0,10µM,4.5µM,8.9µM,6.3µM
COc1ccc(OC)c(NC2c3ccccc3C(=O)N2Cc2ccc3c(c2)OCO3)c1 (stereo not given),-,0,32µM,35µM,45µM,?
CCOC(=O)c1ccc(N2CCN(c3cc(C)ccc3C)CC2)c(N)c1,-,0,45µM,?,?,0
SMILES,L3MBTL1 block,GLS inh,G9a inh,BAZ2B inh,JMJD2A Tudor,HP1b chromo inh
CC1CCCCN1S(=O)(=O)c1ccc(C(=O)N2CCOCC2)cc1 (stereo not given),-,0,56µM,0,0,0
CCN1C(C(=O)c2ccccc2)=C(OC(=O)COc2ccc(OC)cc2)c2ccccc2S1(=O)=O,-,0,11µM,?,?,0
O=C(CSc1ncn[nH]1)c1ccccc1,0,0,3.2µM,?,25µM,0
N#C/C(=C\c1cc(Cl)c(OCc2ccc(Cl)cc2)c(Cl)c1)C(N)=O,-,-,0[12.7 µM],0,-,-
Cc1cc2nc3c(=O)[nH]c(=O)nc-3n(CC(O)C(O)C(O)CO)c2cc1C (stereo not given),-,0,6.31µM,-,-,-
COc1ccc(NC(=O)c2cc3c(=O)n(Cc4cccs4)ccc3nc2C)c(OC)c1,-,0,0,0,0,0
CC1=C(C(=O)Nc2ccccc2)C(c2ccncc2)C(C#N)=C(SCC(=O)NC(C)C)N1 (stereo not given),0,0,11µM,0,0,0
CCN(CC)S(=O)(=O)c1ccc(/C=C/C(=O)OCC(=O)NCc2cccs2)cc1,0,0,0,0,0,0
CCCCSCc1nc2ccccn2c1Br,0,0,13µM,0,0,0
O=C1CCc2cc(S(=O)(=O)Nc3ccc4ccccc4c3)ccc2N1,-,-,-,-,0,-
CCC(Sc1nc2ncnc(N)c2[nH]1)C(=O)O (stereo not given),0,0,40µM,0,0,0
COc1cccc(CN2CCc3nc(N4CCN(C)CC4)ncc3C2)c1,-,0,0,?,?,0
COC(=O)C(C(C)=O)C1=C/C(=N\S(=O)(=O)c2ccc(C)cc2)c2ccccc2C1=O (stereo not given),-,0,44.7µM,0,0,0
O=C(CSc1nnc(-c2ccco2)o1)NC(=O)Cc1ccccc1,-,0,?,79.4µM,0,0
COc1ccc(-c2cn3cccnc3n2)cc1NC(=O)COc1ccccc1,-,0,0,0,0,0
CC(=O)Nc1ccn(C2CC3OCC(NC(=O)C(Cc4ccccc4)NC(=O)OC(C)(C)C)C3O2)c(=O)n1 (stereo not given),-,-,-,-,0,0
CCOC(=O)c1c(C)n(-c2ccccc2)c2ccc(OC(=O)c3cc(OC)cc(OC)c3)cc12,-,0,0,0,0,0
CCOc1ccccc1C(=O)N(Cc1cc(OC)c(OC)c(OC)c1)c1ccccn1,-,0,0,0,0,0
Cc1ccc(Cn2c(SCC(=O)NCc3ccccc3Cl)nc3ccsc3c2=O)cc1,-,0,0,0,0,0
C#C[C@@]1(OC(C)=O)CC[C@H]2[C@@H]3CCC4=CC(=O)CC[C@@H]4[C@H]3CC[C@@]21C,-,0,-,-,-,-
c1ccc(NCCCNc2ccccc2)cc1,0[11.4 µM],0,?,50.1µM,?,0
COc1ccc(C(=O)Nc2nc3ccccc3[nH]2)cc1S(=O)(=O)N1CCOCC1,0,0,0,?,0,0
Cc1cc(N2CCN(C)CC2)nc2ccc(NC(=S)N3CCC4(CC3)OCCO4)cc12,-,0,44.7µM,0,0,0
O=C(c1cc(-c2cccc(O)c2)on1)N1CCCCC1,0,0,0,0,0,0
COc1nccnc1NS(=O)(=O)c1ccc(NCc2cc(Br)ccc2O)cc1,-,0,45µM,?,0,?
Cc1ccc(F)cc1NCC(=O)Nc1ccc(Cl)cc1F,0,0,0,0,0,0

# High-throughput results as filed in PubChem BioAssay.
